{"source": "PubChem BioAssay (EPA / NIEHS)", "note": "Active and inactive are the calls of the source. Rule for the calls: active = hit-call score of the fitted dose curve at least 0.9, where 1 is the maximum; inactive = score below 0.9.", "data": [{"read-out": "Human Leukocyte Antigen - DR isotype (HLADR), HLA-DRA (gene 3122)", "experiment": "BSK_BE3C_HLADR: BioMAP Diversity Plus: BE3C Assay for Human Leukocyte Antigen - DR isotype (HLADR) Biomarker Activity (AID 2283032)", "settings": "primary human bronchial epithelial cells; actives raise or lower the signal", "how_it_was_run": "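ELISA read-out of HLA-DR on human lung bronchial epithelial primary cells, measured 24 h post-dosing. Both increases and decreases were scored relative to DMSO vehicle.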", "values": [{"compound": "OCCCCO", "outcome": "inactive"}, {"compound": "CCOP(=S)(OCC)SCS(=O)(=O)C(C)(C)C", "outcome": "inactive"}, {"compound": "OCCN(CCO)CCO", "outcome": "inactive"}, {"compound": "c1ccc2sc(SNC3CCCCC3)nc2c1", "outcome": "inactive"}, {"compound": "O=C(N[C@H]1CN2CCC1CC2)c1ccc2c(c1)OCCO2", "outcome": "inactive"}, {"compound": "COCC(=O)N(c1c(C)cccc1C)[C@H](C)C(=O)OC", "outcome": "inactive"}, {"compound": "Cc1cc(C)cc(C)c1", "outcome": "inactive"}, {"compound": "CCOP(=O)(OCC)OC(=CCl)c1ccc(Cl)cc1Cl", "outcome": "inactive"}, {"compound": "c1ccc(-c2cccc(-c3ccccc3)c2)cc1", "AC50": "20 µM (active)"}, {"compound": "Nc1ccc(N)cc1", "outcome": "inactive"}, {"compound": "CN(C)C(=S)S", "AC50": "25.1 µM (active)"}, {"compound": "CCCCOC(=O)COC(=O)c1ccccc1C(=O)OCCCC", "outcome": "inactive"}, {"compound": "Cc1c([N+](=O)[O-])c(C)c([N+](=O)[O-])c(C(C)(C)C)c1[N+](=O)[O-]", "outcome": "inactive"}, {"compound": "CC(C)O.CC(C)O.OCCN(CCO)CCO.OCCN(CCO)CCO.[Ti]", "outcome": "inactive"}, {"compound": "N#Cc1cccnc1", "outcome": "inactive"}, {"compound": "Cc1ccccc1OP(=O)(Oc1ccccc1C)Oc1ccccc1C", "AC50": "20 µM (active)"}, {"compound": "CCCCCCCCCCCCc1cccc(S(=O)(=O)O)c1", "AC50": "17.6 µM (active)"}, {"compound": "O=C(O)C1(c2ccc3c(c2)OC[C@H](Cc2ccc(-c4ccccc4)cc2)[C@H]3O)CCCC1", "AC50": "7.34 µM (active)"}, {"compound": "Cc1cc(Cl)ccc1N", "outcome": "inactive"}, {"compound": "CCOC(=O)CCN(SN(C)C(=O)Oc1cccc2c1OC(C)(C)C2)C(C)C", "outcome": "inactive"}, {"compound": "C=CC(Cl)CCl", "note": "(centres undefined)", "outcome": "inactive"}, {"compound": "CCC(C)(C#N)N=NC(C)(C#N)CC", "note": "(centres undefined)", "outcome": "inactive"}, {"compound": "[Cl][Sn]([c]1ccccc1)([c]1ccccc1)[c]1ccccc1", "AC50": "0.0934 µM (active)"}, {"compound": "O=[N+]([O-])c1ccc(Nc2ccccc2)cc1", "outcome": "inactive"}, {"compound": "Oc1cc(Cl)c(Cl)cc1Cl", "outcome": "inactive"}, {"compound": "CCCCN(CCCC)C(=S)[S-].CCCCN(CCCC)C(=S)[S-].[Ni+2]", "outcome": "inactive"}, {"compound": "O=C(CCl)NCO", "outcome": "inactive"}, {"compound": "O=[N+]([O-])c1cccc2ccccc12", "outcome": "inactive"}, {"compound": "OC(Cc1ccccc1Cl)(Cn1[nH]cnc1=S)C1(Cl)CC1", "note": "(centres undefined)", "AC50": "20 µM (active)"}, {"compound": "Cc1ccc2nc3sc(=O)sc3nc2c1", "AC50": "5 µM (active)"}, {"compound": "Cc1cccc(OP(=O)(Oc2cccc(C)c2)Oc2cccc(C)c2)c1", "outcome": "inactive"}, {"compound": "Cc1cc(Cl)ccc1OC(C)C(=O)O", "note": "(centres undefined)", "outcome": "inactive"}, {"compound": "O=c1oc2ccccc2c(O)c1C(CC(O)c1ccc(-c2ccc(Br)cc2)cc1)c1ccccc1", "note": "(centres undefined)", "AC50": "5.4 µM (active)"}, {"compound": "C#CCOC(=O)/C=C(C)/C=C/CC(C)CCCC(C)C", "note": "(centres undefined)", "outcome": "inactive"}]}]}
